Screening data (PubChem)
HT1080 IDH1KD tx = toxicity to HT-1080 IDH1 knockdown cells (counter line); hit rate 2% among 360,000; Potency, µM (series often up to 46.1 µM), for inactives: top-dose activity, negative = toxicity, usual class: cytotoxic; HT-1080 IDH1 knockdown viability, ATP luminescence, 48 h;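 note: potency is the fitted concentration of half-maximal effect; 0% = DMSO wells and -100% = cell-free medium wells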
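After a 2 h attachment period, IDH1KD HT-1080 cells took pin-transferred compound for 48 h at 37 °C; ATP-based luminescence after 10 min room-temperature reagent incubation reported viability.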
TDP1 cell noCPT = qHTS for Inhibitors of human tyrosyl-DNA phosphodiesterase 1 (TDP1): qHTS in cells in absence of CPT; DT40 Tdp1-/- hTDP1 cells, no CPT, ATP luminescence, 48 h; Potency, µM (top dose mostly 46.2 µM), for the others: at the highest dose activity change, negative = growth inhibition, usual class: inhibitors; hit rate 15% among 420,000; AID 686978, 2013; note: potency is the fitted concentration of half-maximal effect; nearly all actives have a fitted effect of over 55% in size
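Growth kinetics read by CellTiter-Glo luminescence after ≥48 hr at 37 °C. Cells: DT40 Tdp1-/- stably carrying human TDP1, 400 per well, compound exposure in the absence of CPT (DMSO vehicle).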
TDP1 cell CPT = DT40-hTDP1 cell growth loss with CPT; hit rate 12% among 420,000; chicken DT40 Tdp1-/-;hTDP1 cells + 20 nM CPT, ATP luminescence, 48 h; Potency, µM (doses to about 46.2 µM), inactives show at the top dose activity change, negative = growth inhibition, most hits filed as inhibitors; note: potency is the fitted concentration of half-maximal effect; nearly all actives have a fitted effect of over 55% in size
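Chicken DT40 Tdp1-/- cells complemented with human TDP1, 400 cells/well, exposed to compounds plus 20 nM camptothecin for at least 48 h at 37 C; viability read as ATP content by CellTiter-Glo luminescence.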
IL-1B inflam inh = inflammasome signaling inhibition, IL-1 beta readout | activity change, % at 57.5 µM | hit rate 4.7% among 360,000 | THP-1 LPS/ATP IL-1B secretion, AlphaLISA, 16 h; hits give low values; in the data active = activity change below about -50%; inconclusive = mostly about -30% to -49%
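Secreted IL-1B measured by AlphaLISA bead assay after 16 h compound exposure of THP-1 cells; compounds (final up to 57.5 uM) added 1 h before LPS (250 ng/mL) and ATP (1.25 mM) stimulation; lower signal means less secretion.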
HT1080NT lethal = kills 2HG-producing HT-1080-NT fibrosarcoma cells; HT-1080-NT fibrosarcoma viability, CellTiter-Glo ATP luminescence, 48 h; Potency, µM (highest dose often 46.1 µM), without a hit: top-dose activity, negative = less viability, actives largely listed as cytotoxic; hit rate 1.6% among 360,000; AID 686970;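 note: NT is the 2HG producing partner of a matched IDH1 knockdown line; potency is the fitted concentration of half-maximal effect; 0% = DMSO-treated cells and -100% = media-only wells without cells; nearly all actives have a fitted effect of over 55% in size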
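HT-1080-NT fibrosarcoma cells (2HG-overproducing), 750 cells/well in RPMI with 5% FBS, dosed after 2 h and incubated 48 h at 37C. CellTiter-Glo luminescence normalized to DMSO and no-cell wells; concentration-response curves fitted and classed.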
12-LOX inh = ALOX12 (human) lipoxygenase inhibition | purified 12hLO, xylenol orange hydroperoxide absorbance | Potency, µM (top dose mostly 108 µM), for the others: top-dose activity change, negative = inhibition, actives largely listed as inhibitors | hit rate 1.1% among 580,000 | AID 1671190; note: potency is the fitted concentration of half-maximal effect
Target sequence (P18054 whole entry, looked up): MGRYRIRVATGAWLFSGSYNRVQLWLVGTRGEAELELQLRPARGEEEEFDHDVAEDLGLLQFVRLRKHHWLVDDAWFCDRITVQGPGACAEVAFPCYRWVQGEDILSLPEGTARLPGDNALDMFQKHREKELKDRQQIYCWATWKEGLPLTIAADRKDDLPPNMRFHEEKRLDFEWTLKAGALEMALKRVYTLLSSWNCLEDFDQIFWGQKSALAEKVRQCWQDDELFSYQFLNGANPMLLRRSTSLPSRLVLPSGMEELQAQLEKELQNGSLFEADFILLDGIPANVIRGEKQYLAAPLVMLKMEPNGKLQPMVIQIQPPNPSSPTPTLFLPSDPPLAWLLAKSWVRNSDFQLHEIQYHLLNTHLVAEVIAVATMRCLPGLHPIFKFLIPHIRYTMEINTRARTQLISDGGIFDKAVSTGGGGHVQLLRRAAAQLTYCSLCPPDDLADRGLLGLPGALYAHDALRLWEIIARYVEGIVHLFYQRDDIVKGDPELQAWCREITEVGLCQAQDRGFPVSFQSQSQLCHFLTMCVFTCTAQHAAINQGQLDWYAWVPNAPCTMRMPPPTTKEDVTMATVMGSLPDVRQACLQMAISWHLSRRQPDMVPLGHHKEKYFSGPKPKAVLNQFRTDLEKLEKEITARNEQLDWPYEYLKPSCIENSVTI
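Hydroperoxide product was detected by ferrous iron/xylenol orange as the 573 to 405 nm absorbance ratio. Arachidonic acid at 40 uM (final) was turned over for 30 min at room temperature by 150 nM human 12hLO, pH 7.0 Hepes buffer, after 15 min compound preincubation.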
An asterisk follows results filed as active; i = inactive; ? = inconclusive; nt = not tested or not shown; [ ] = remark or other dose. Many of the other results were omitted from the sample, so hits are more common in it than they were. Unless noted, calls come from the whole dose curve; as a rule, active = well fitted curve in the direction sought with a large enough effect; inconclusive = small, poorly fitted or top-dose-only effect, or another doubt; inactive = no such curve, though single readings can be large; an effect the other way counts as inactive or inconclusive. Unless noted, % is set by controls: 0 for no effect and ±100 for the full control effect.

SMILES | HT1080 IDH1KD tx | TDP1 cell noCPT | TDP1 cell CPT | IL-1B inflam inh | HT1080NT lethal | 12-LOX inh
c1ccc(-c2ccc(CN3CCOC[C@H](Oc4cnccn4)C3)cc2)cc1 | nt | nt | nt | nt | nt | 61.9%[176 µM]
COc1ccc(Cn2c(SCc3cc(C)ccc3C)nc3cc(OC)c(OC)cc3c2=N)cc1 | ? | 7.31µM* | 8.2µM* | -96.2* | ? | ?
COc1cc(OC)c(C(=O)N2CCC(C(=O)c3ccc4c(c3)OCCO4)CC2)cc1OC | nt | nt | nt | nt | nt | 14.6%
O=C(Cc1cc(Cl)c2c(c1)OCCO2)NC1CCN(C2CC2)CC1 | nt | nt | nt | nt | nt | 2.7%
CCOc1cc(/C=N/NC(=O)c2ccccc2OCc2ccc(F)cc2)ccc1O | -4.8% | 13µM* | ? | -7.9 | -3.2% | 0.0%
CCOc1ccc(C(=O)Nc2sc(C(=O)OC(C)C)c(C)c2C#N)cc1 | nt | nt | nt | nt | nt | 9.7%
COC(=O)C1=C(C)N(Cc2ccc(C(F)(F)F)cc2)C(=NCc2ccc(OC)cc2)NC1c1cccc(Cl)c1 (stereo not drawn) | nt | nt | nt | nt | nt | -29.6%
O=S(=O)(NCCc1nnc2ccc(SCc3cccc(F)c3)nn12)c1ccccc1 | nt | nt | nt | nt | nt | 39.1%
CC(C)(C)OC(=O)NCc1ccc(CNC(=O)c2[nH]cnc2C(=O)N[C@@H](Cc2ccccc2)C(=O)OCc2ccccc2)cc1 | -5.5% | 23.1µM* | ? | 3.8 | -26.5% | 7.6%
Cc1c(Cl)cccc1NC(=O)c1cc(-c2ccccc2O)n[nH]1 | ? | ? | ? | -60.4* | ? | 459.4%
COc1ccc(NC(=O)[C@@H]2Cc3ccccc3CN2C(=O)OC(C)(C)C)cc1 | nt | nt | nt | nt | nt | 3.7%
COc1ccc(C(=O)N2N=C(C)CC2(O)C(F)(F)F)cc1OC (stereo not drawn) | nt | nt | nt | nt | nt | 15.7%
CC(=O)c1sc(NC(C)C)c(C#N)c1N | nt | nt | nt | nt | nt | 17.8µM*
O=C(NCc1nnc(SCc2ccccc2)n1-c1ccccc1)C12CC3CC(CC(C3)C1)C2 | ? | 18.4µM* | 14.6µM* | ? | ? | 27.6%
CC(=O)C(=Cc1cn(-c2ccccc2)nc1-c1ccccc1)C(C)=O | 11.8% | ? | 23.1µM* | -6.7 | 8.3% | -0.3%
CCOC(=O)c1ccc(NC(=O)CSc2ccc(-c3sc(C)nc3C)nn2)cc1 | nt | ? | ? | nt | nt | 7.2%
CCN1CCc2c(sc(-n3cccc3)c2C(C)NC(=O)Nc2ccc(C(=O)OC)cc2)C1 (stereo not drawn) | nt | 18.4µM* | 18.4µM* | nt | nt | -60.2%
Cc1cc(C)n2nc3nc(N4CCCCC4)nc(-c4ccco4)c3c2n1 | 8.6% | 20.6µM* | 14.6µM* | 7.4 | 8.6% | nt
CC(C)C1C(=O)N(Cc2cn(CCC3OCCCO3)nn2)CCS(=O)(=O)N1Cc1ccc(-c2cccc(N(C)C)c2)cc1 (stereo not drawn) | 0.7% | -3.1% | 4.5% | 6.7 | 0.9% | 6.4%
CCOC(=O)c1c(C)[nH]c(C)c1C(=O)CSc1nnc(-c2ccc(OC(F)F)cc2)o1 | ? | 11.6µM* | ? | 17.9 | ? | -6.3%
COc1ccc(S(=O)(=O)NCc2cccnc2)cc1 | 0.6% | 3.4% | -17.5% | 28.7 | -4.6% | 48.6%
COc1ccc2c(c1OC)C(=O)N1c3ccccc3C(=O)N(c3ccc(F)cc3)C21 (stereo not drawn) | 10.8% | 11.6µM* | ? | -14.5 | 4.0% | 429.5%
O=C(c1ccccc1)C1CCN(C(=O)C2CCC(=O)N(Cc3cccc(F)c3)C2)CC1 (stereo not drawn) | -4.7% | -13.7% | ? | -12.3 | -3.3% | 0.0%
CSCCC(NC(=O)COc1ccccc1)C(=O)N(C)Cc1c(F)cccc1Cl (stereo not drawn) | -4.3% | 11.6µM* | 20.6µM* | -5.6 | -6.3% | -18.7%
Cc1cc(C)cc(NC(=O)c2ccc(CSc3nnnn3C)cc2)c1 | -10.3% | -6.2% | -5.7% | -52.8* | -5.0% | 0.2%
SMILES | HT1080 IDH1KD tx | TDP1 cell noCPT | TDP1 cell CPT | IL-1B inflam inh | HT1080NT lethal | 12-LOX inh
CCc1nc(CN2CCCC(C(=O)Nc3ccc(-c4cccc(OC)c4)cc3)C2)c(C)[nH]1 (stereo not drawn) | -25.2% | ? | ? | 12.5 | -17.1% | 3.8%
Cc1cccc(C(=O)N[C@H](C(=O)Nc2ccc(C)c(S(=O)(=O)N(C)C)c2)C(C)C)c1 | 1.3% | 14.6µM* | ? | -10.3 | 3.5% | -3.4%
CC1CCc2c(sc3nnn(Cc4ccc(F)cc4)c(=O)c23)C1 (stereo not drawn) | nt | 25.9µM* | 3.26µM* | nt | nt | -17.8%
COc1ccc(/C=C/C(=O)c2ccc([N+](=O)[O-])o2)cc1 | 18.4µM* | 2.59µM* | 2.31µM* | -13.5 | ? | -22.5%
Cc1ccc(NC(=O)CN(c2cc(C(F)(F)F)ccc2Cl)S(C)(=O)=O)cc1C | nt | nt | nt | nt | nt | 4.2%
NNC(=O)c1cc2cc3ccccc3nc2s1 | ? | ? | 5.17µM* | -3.4 | ? | 13.2%
O=C(Nc1cc(Cl)ccc1F)c1ccc(-n2cncn2)c([N+](=O)[O-])c1 | 9.8% | ? | -8.3% | ? | 6.7% | -21.9%
C#Cc1cccc(NC(=O)c2nccnc2N)c1 | nt | nt | nt | nt | nt | -5.7%
COc1ccc(C2=NN(c3ccccc3)C(c3ccc(OC)c(OC)c3)C2)cc1 (stereo not drawn) | -16.1% | -10.8% | -19.0% | 0.0 | 2.4% | 21.1%
COc1ccc(NC(=O)c2cc(N3C(=O)C4C5CCC(C5)C4C3=O)ccc2Cl)c(OC)c1 (stereo not drawn) | 2.1% | -57.4% | ? | -8.5 | -16.1% | 2.1%
Cc1ccc(CSc2nc3cccnc3n2Cc2ccc(C(=O)NCCc3ccccc3)cc2)cc1 | nt | -6.6% | -15.5% | nt | nt | -17.2%
O=C(OCc1ccccc1)/C(=C/c1cccc([N+](=O)[O-])c1)NC(=O)c1ccco1 | -13.2% | -20.3% | ? | -50.3* | -6.6% | -4.3%
CC(Oc1ccc(Cl)cc1)C(=O)OCc1nc(N)nc(N)n1 (stereo not drawn) | nt | nt | nt | nt | nt | 2.9%
O=Cc1ccc(OCc2ccc(Cl)cc2Cl)c(Br)c1 | nt | nt | nt | nt | nt | 0.8%
Cc1ccc2nc(-c3ccc(NS(=O)(=O)c4ccc(F)cc4)cc3)sc2c1 | ? | ? | ? | -102.7* | ? | -23.0%
O=C1Cc2ccccc2C(=O)N1c1ccc(F)cc1Cl | 16.2% | 16.4µM* | ? | -8.9 | 22.3% | ?
CC(=O)N1C(=O)C2(C(C#N)=C(N)Oc3c2c(C)nn3-c2ccccc2)c2ccccc21 (stereo not drawn) | -3.2% | ? | 23.1µM* | 31.4 | -7.5% | 6.5%
CN(C(=O)CSc1nc2ccccc2c(=O)n1CCc1cccs1)c1ccccc1 | nt | nt | nt | nt | nt | 0.0%
CNC(=O)CC1C(=O)N(c2ccc(Cl)cc2)C(=S)N1CCc1ccc(OC)c(OC)c1 (stereo not drawn) | -21.0% | 9.2µM* | ? | -50.4* | -28.7% | -28.3%
